The text below walks through data of PubChem BioAssay (NCI).

Common to all, as to assay: NCI-60 one-dose screen, 48 h (100 = growth as untreated, 0 = no growth, -100 = all killed)
The subject of one assay is T-47D breast. The settings on record: 10 µM.
Another assay has as its system BT-549 breast. Conditions: 10 µM unless noted.
A further assay deals with MDA-MB-435 melanoma. Conditions: 10 µM unless noted.
Another assay deals with SW-620 colon. The settings on record: 10 µM unless noted.
A further assay relates to MCF7 breast. The settings on record: 10 µM unless noted.
In another assay the test system is HCT-116 colon. Conditions: 10 µM unless noted.
The next assay concerns HCC-2998 colon. Conditions: 10 µM unless noted.
The next assay concerns KM12 colon. Conditions: 10 µM unless noted.

Structures are written as SMILES. The panel holds about 83,000 compounds, 20% with a hit somewhere; the sample as a whole holds those more often.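 Values shown are percent growth following 48 h exposure of cells in 96-well plates to a single concentration of compound; below 10 was considered active.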 Values without a mark were called inactive. The source made the active and inactive calls.

On to `Cc1cc(=O)c2c(C)ccc(C)c2[nH]1`, for which the growth was 96.1% with T-47D breast; 123% in the assay with BT-549 breast; 104% in the assay on MDA-MB-435 melanoma; 104% with SW-620 colon; 93.5% with MCF7 breast; 96.3% in the assay with HCT-116 colon. For the same compound, the values for the growth with HCC-2998 colon and with KM12 colon were 91.2% and 130%, respectively.

Take `O=C1C(Cl)=C(NCCCN2CCOCC2)C(=O)c2ccccc21`: the growth is 102% with T-47D breast; 97.2% in the assay with BT-549 breast; 63.9% with MDA-MB-435 melanoma; 79.2% in the assay on SW-620 colon; 74.6% in the assay on MCF7 breast; 97.5% in the assay with HCT-116 colon. In addition, the values for the growth with HCC-2998 colon and with KM12 colon were 91.3% and 91.4%, respectively.

In the case of `Clc1nc(-c2ccccn2)nc2sc3c(c12)CCCCCC3`, the growth is 42.2% in the assay on T-47D breast; 85.1% with BT-549 breast; 91.4% in the assay with MDA-MB-435 melanoma; 102% with SW-620 colon; 54% with MCF7 breast; 84.5% in the assay on HCT-116 colon. For the same compound, the growth in the assay on HCC-2998 colon is 63.4%; with KM12 colon, 91.6%.

As for `COc1cc(-c2nc3ccccc3o2)cc(CN2CCN(c3ccccc3)CC2)c1O`, the growth in the assay with T-47D breast was 91.5%; in the assay on BT-549 breast, 55.3%; in the assay with MDA-MB-435 melanoma it was -78% (active); in the assay with SW-620 colon, 94.3%; in the assay on MCF7 breast, 60.6%; with HCT-116 colon, 56.4%. Moreover, the results for the growth with HCC-2998 colon and with KM12 colon were 85.5% and 49.8%, respectively.

Regarding `Cc1nc2cc(Nc3nc(N4CCCCC4)nc(N4CCOCC4)n3)ccc2n1Cc1ccccc1`, the growth is -8% (active) in the assay with T-47D breast; 63.2% with BT-549 breast; 52.8% with MDA-MB-435 melanoma; 44.1% in the assay with SW-620 colon; 65.5% with MCF7 breast; -49.9% (active) with HCT-116 colon. Besides, the growth in the assay on HCC-2998 colon is 94.3%; in the assay with KM12 colon, 18.3%.

For `O=C1/C(=C/c2ccc(F)cc2)CN(Cc2cn(CCNc3ccnc4cc(Cl)ccc34)nn2)C/C1=C\c1ccc(F)cc1`, the growth in the assay with T-47D breast is -31.2% (active); in the assay with BT-549 breast it was -91.1% (active); in the assay on MDA-MB-435 melanoma, -86.5% (active); in the assay on SW-620 colon it was -70.5% (active); with MCF7 breast, -79.6% (active); in the assay with HCT-116 colon it was -84.5% (active). For the same compound, the growth in the assay with HCC-2998 colon is -92.1% (active); with KM12 colon, -71.4% (active).

Regarding `COc1ccc(-c2nc3sc(C)cn3c2/C=C/C(=O)c2cc(OC)c(OC)c(OC)c2)cc1`, the growth in the assay on T-47D breast is 50.3%; in the assay on BT-549 breast it was 59.9%; in the assay with MDA-MB-435 melanoma, 20.9%; in the assay with SW-620 colon, 64.3%; in the assay with MCF7 breast it was 46.7%; with HCT-116 colon, 42.1%. The growth in the assay with HCC-2998 colon was 69.3%; in the assay with KM12 colon it was 29.3%.

For `COC(=O)c1c2c(c(C)[n+]([O-])c1C)C(=O)C(NCc1ccc(O)cc1)=CC2=O`, the growth in the assay on T-47D breast is -7.43% (active); with BT-549 breast it was 34.5%; in the assay with MDA-MB-435 melanoma it was -96.5% (active); with SW-620 colon it was -3.33% (active); in the assay on MCF7 breast it was -63.4% (active); with HCT-116 colon, -6.79% (active). Further, the growth in the assay on HCC-2998 colon was -20.1% (active); with KM12 colon, 2.07% (active).

As for `Nc1nc2c(s1)CCc1c-2c(Br)n(Cc2ccccc2)c1Br`, the growth in the assay on T-47D breast is 34.3%; with BT-549 breast, 93.7%; in the assay on MDA-MB-435 melanoma, 95.6%; in the assay on SW-620 colon, 35.3%; in the assay on MCF7 breast, 78.4%; in the assay with HCT-116 colon it was 23.5%. Further, the growth in the assay on HCC-2998 colon was 102%; in the assay with KM12 colon, 108%.

Turning to `CCOC(=O)c1sc(NC(=O)CN2CCC(Cc3ccccc3)CC2)nc1C`, the growth was 101% in the assay with T-47D breast; 104% in the assay on BT-549 breast; 105% in the assay with MDA-MB-435 melanoma; 95.8% in the assay with SW-620 colon; 94.4% with MCF7 breast; 81.5% in the assay on HCT-116 colon. Besides, the growth with HCC-2998 colon is 102%; in the assay on KM12 colon, 106%.

Regarding `CCCN(CCC)c1ccc(/C=C/c2ccc3cc(OCC)ccc3n2)cc1`, the growth with T-47D breast was 59.1%; with BT-549 breast it was 119%; in the assay on MDA-MB-435 melanoma, 95%; in the assay on SW-620 colon, 89.6%; in the assay on MCF7 breast, 84.9%; in the assay with HCT-116 colon it was 70.4%. Besides, the growth was 94.4% with HCC-2998 colon and 128% in the assay with KM12 colon.

Turning to `Clc1ccc(C2=NN(c3ccccc3)[C@H](c3cn(-c4ccccc4)nc3-c3ccccc3)C2)cc1`, the growth was 112% in the assay on T-47D breast; 112% in the assay on BT-549 breast; 99.8% in the assay on MDA-MB-435 melanoma; 107% in the assay on SW-620 colon; 97.5% in the assay on MCF7 breast; 90% with HCT-116 colon. Further, the growth with HCC-2998 colon is 103%; in the assay with KM12 colon, 104%.

With `Nc1nc(N)c(C=Nc2ccc(Br)cc2)c(Nc2ccc(Br)cc2)n1`, the growth was 76.8% in the assay on T-47D breast; 69.3% in the assay with BT-549 breast; 84.7% in the assay on MDA-MB-435 melanoma; 99.7% in the assay with SW-620 colon; 72.7% in the assay with MCF7 breast; 78.5% in the assay with HCT-116 colon. Also, the figures for the growth in the assay with HCC-2998 colon and in the assay with KM12 colon were 83.5% and 86.3%, respectively.

Regarding `O=C(O)c1ccccc1Oc1cc(-c2ccco2)nc(OCCBr)n1`, the growth was 101% with T-47D breast; 92.1% in the assay with BT-549 breast; 101% in the assay on MDA-MB-435 melanoma; 105% in the assay with SW-620 colon; 101% in the assay on MCF7 breast; 96.5% in the assay on HCT-116 colon. For the same compound, the figures for the growth in the assay with HCC-2998 colon and in the assay on KM12 colon were 107% and 95.6%, respectively.
